Compound activity as filed in PubChem.
The list is not random: actives were taken first. Their share in the collection is about 2.9%.
MEKK2 WT-MEK5: modulators of MEK5 binding to wildtype MEKK2, primary screen, biochemical, multiplex bead flow cytometry, Alexa488-MEK5; Alexa488-MEK5 binding to MEKK2 WT; actives lie on both sides; binding response (% of control), % at 10 µM; 290,000 compounds, 1.1% hits; in the data active = binding response below about 67% or above about 130%
CRFBP-R2 block: antagonists of CRF-BP/CRF-R2 complex, primary screen, cell-based, HEK293, calcium dye fluorescence, uHTS. CRF-induced calcium fluorescence. inhibition, % at 11.8 µM. 350,000 compounds, 0.59% hits;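 active = inhibition of the ligand-induced calcium signal above about 50% at the single tested concentration, limit read from the data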
MEKK3 PB1 HTS: modulators of MEKK3-MEK5 PB1 binding, primary screen, biochemical, wildtype MEKK3, multiplex bead flow cytometry, Alexa488-MEK5; Mitogen-activated protein kinase kinase kinase 3 (Homo sapiens), Q99759; bead-based flow cytometry, Alexa488-MEK5 binding to MEKK3; actives lie on both sides; 0 = blocked by unlabeled MEK5, 100 = vehicle; binding response (% of control), % at 10 µM; 290,000 compounds, 1.4% hits;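 active = binding response more than 3 SD above or below the average of its plate-row segment, actives on both sides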;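 note: Alexa488 bead fluorescence after subtracting the streptavidin-only scavenger bead signal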
ABCB6 inh 2: ABCB6 transporter inhibitors, primary screen, K562-ABCB6 cells, flow cytometry, MLPCN library | fluorescence ratio to DMSO, % at 10 µM | 360,000 compounds, 0.19% hits | ATP-binding cassette sub-family B member 6 (Homo sapiens), Q9NP58 | K562-ABCB6 porphyrin accumulation, 1 h; active compounds read low | AID 602162, 2011;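 active = fluorescence ratio to DMSO below 75%, the collection mean minus 3 SD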;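 note: signal is porphyrin accumulated inside mitochondria; 100% equals median channel fluorescence of DMSO control wells; lower ratio means ABCB6 inhibition with less porphyrin fluorescence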
CRFR2-BP ag: agonists of CRF-BP/CRF-R2 complex, primary screen, cell-based, HEK293, calcium dye fluorescence, uHTS. CRF-binding protein / CRF receptor 2 complex (human). 350,000 compounds, 0.46% hits. activation, % at 13.2 µM. AID 588473, 2011. calcium dye fluorescence (FLIPR); percent of saturating CRF peptide response;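 active = activation of at least 50%, plus an integration ratio under a set limit after plate pattern correction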;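 note: plate controls were neutral control wells without compound for no effect and CRF at EC100 for full effect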
MEKK2mut PB1 HTS: MEK5 binding signal on mutant MEKK2 PB1, primary screen, biochemical, multiplex bead flow cytometry, Alexa488-MEK5; percent response, % at 10 µM; Alexa488-MEK5 binding to MEKK2 mutant; 290,000 compounds, 0.35% hits; AID 1530, 2009; in the data active = percent response above about 24%, passing the limit was not always enough
MEKK2wt confirm: modulators of MEK5 binding to wildtype MEKK2, confirmation, biochemical, single concentration, multiplex bead flow cytometry; shares compounds with MEKK3 PB1 HTS; Alexa488-MEK5 binding to MEKK2 WT; actives lie on both sides; binding response (% of control), % at 10 µM; 5,900 compounds, 2.4% hits; AID 1892, 2009; in the data active = binding response below about 16% or above about 210%; inactive = in between
MEKK2mut-MEK5: mutant MEKK2 PB1-MEK5 binding signal retest – biochemical, single concentration, multiplex bead flow cytometry, confirmation; shares compounds with MEKK3 PB1 HTS; Alexa488-MEK5 binding to MEKK2 mutant; percent response, % at 10 µM; 5,900 compounds, 2% hits; AID 1893, 2009; in the data active = percent response mostly above about 71%, no sharp cut-off; inactive = mostly below about 38%;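 note: higher means compound restores mutant binding toward wildtype level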
MEKK3-MEK5 inh: MEKK3 wild-type PB1 binding to MEK5, inhibitors, confirmation, biochemical, bead multiplex flow cytometry, single concentration, wildtype; binding response (% of control), % at 10 µM; AID 1894, 2009; 5,900 compounds, 1.8% hits; shares compounds with MEKK3 PB1 HTS; Alexa488-MEK5 binding to MEKK3; active compounds read low;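 active = binding response below 72% of control, or above a set upper limit, though filed actives all read lower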;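 note: 100% = DMSO only wells and 0% = binding blocked by excess unlabeled MEK5; lower values mean stronger disruption of MEK5 binding to MEKK3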
* hit, by the source's call; . = no result shown; [ ] = remark or other dose.

SMILES | MEKK2 WT-MEK5 | CRFBP-R2 block | MEKK3 PB1 HTS | ABCB6 inh 2 | CRFR2-BP ag | MEKK2mut PB1 HTS | MEKK2wt confirm | MEKK2mut-MEK5 | MEKK3-MEK5 inh
CC(C)OCCCN1CN(S(=O)(=O)c2ccccc2)c2nc3ccccc3nc21 | 11*[inhibitor] | -11 | 6.0*[inhibitor] | 107 | 3 | -66 | 107 | 2 | 104
Nc1ccc(OCCCc2c(N)nc(N)nc2N)cc1 | 110 | -14 | 82*[inhibitor] | 100 | 4 | 8 | 120 | 13 | 95
O=C1CCC[C@@H]2C=C[C@H](c3ccc(Br)cc3)[C@H]3CCN1[C@@H]32 | . | . | . | 91 | . | . | . | . | .
O=C(Cc1c[nH]c2ccccc12)N/N=C/c1ccc(F)cc1 | 103 | -17 | 139* | 95 | -2 | 0 | 101 | -6 | 100
COc1cc2c3nnc(-c4ccccc4)c-3cn(Cc3ccccc3F)c2cc1OC | 153* | -9 | 96 | . | 10 | 26 | 132 | 13 | 99
CCc1cc2cccc(C)c2nc1SCC(=O)N1CCN(C(=O)c2ccco2)CC1 | 92 | -6 | 84 | 96 | 2 | -15 | . | . | .
O=c1oc2ccccc2cc1-c1nc2c(s1)CCc1ccccc1-2 | 63*[inhibitor] | -66 | 92 | 131 | 22 | -2 | 72 | -15 | 99
CCOC(=O)N1CCN(S(=O)(=O)c2ccc(C(=O)N(CCN(C)C)c3nc4ccc(CC)cc4s3)cc2)CC1 | 136* | -11 | 106 | 100 | 4 | 16 | 138 | 15 | 102
CCOC(=O)C1=CCC2C(=O)N(C)C(=O)C12 (stereo not drawn) | . | . | . | 104 | . | . | . | . | .
Clc1cccc(N/N=C(\Cc2nc3ccccc3[nH]2)c2ccccc2)c1 | 138* | -27 | 138* | 96 | 2 | 5 | 120 | 6 | 105
CC(=O)Nc1cccc2c1C(=O)N(c1cccc(C)c1)C2=O | 84 | -12 | 73*[inhibitor] | 100 | 0 | 8 | 30 | -20 | 53*
Cc1ccc(N(C(=O)Cn2nnc3ccccc32)C(C(=O)NCc2ccccc2)c2ccccn2)cc1 (stereo not drawn) | 107 | -6 | 128* | 104 | -3 | 1 | 103 | 6 | 104
O=C1OC(c2cccc([N+](=O)[O-])c2)C2(CCCC2)C(=O)C12CCCCC2 (stereo not drawn) | 104 | -21 | 142* | 93 | 3 | 0 | 93 | -4 | 95
CCC1C(=O)NCCN1C(=O)c1ccc2nc(Cc3cccc(Cl)c3)oc2c1 (stereo not drawn) | 94 | -17 | 99 | 92 | 1 | -7 | . | . | .
Cc1nnc(NC(=O)c2ccc(F)c(S(=O)(=O)N3CCCCC3)c2)s1 | 96 | -26 | 99 | 94 | 0 | -5 | . | . | .
COc1cccc(C(C)NC(=O)Nc2cc(Cl)ccc2OC)c1 (stereo not drawn) | 101 | 4 | 100 | 122 | 0 | 0 | . | . | .
COc1ccccc1NC(=O)C(C/C=C(\C)Cl)C(C)=O (stereo not drawn) | 83 | 3 | 79*[inhibitor] | 101 | 0 | -9 | 103 | -6 | 101
CCCCCn1c(=N)c(S(=O)(=O)c2ccc(Br)cc2)cc2c(=O)n3cccc(C)c3nc21 | 98 | -26 | 102 | 108 | 19 | 1 | . | . | .
